# In all, about 33,000 sequences were measured (“E-score (-0.5 to 0.5)”: median about -0.016, highest 2% from about 0.31 on). Only a selection was taken, and the highest values are over-represented in it overall.
# Target: Cst6 (UniProt P40535)
# Experiment: PBM E-score (8-mer binding enrichment) (E-score (-0.5 to 0.5)); higher = stronger / more preferred TF binding
# Settings: protein concentration: 200 nM; construct: GST-DNA-binding domain
# Description: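 Universal 'all 10-mer' protein binding microarrays (Agilent AMADID 015681) probed with GST-tagged S. cerevisiae TFs (full-length or DBD) made by in vitro transcription/translation (PURExpress), about 100-200 nM. Bound TF was detected with fluorescent anti-GST. Each ungapped 8-mer (which stands for itself and its reverse complement) is scored by the PBM enrichment score (E-score), a modified Wilcoxon-Mann-Whitney statistic from -0.5 to +0.5, computed with the Universal PBM Analysis Suite. Scale: above 0.35 generally sequence-specific binding.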
# Sequence of UniProt P40535 (P40535 whole entry): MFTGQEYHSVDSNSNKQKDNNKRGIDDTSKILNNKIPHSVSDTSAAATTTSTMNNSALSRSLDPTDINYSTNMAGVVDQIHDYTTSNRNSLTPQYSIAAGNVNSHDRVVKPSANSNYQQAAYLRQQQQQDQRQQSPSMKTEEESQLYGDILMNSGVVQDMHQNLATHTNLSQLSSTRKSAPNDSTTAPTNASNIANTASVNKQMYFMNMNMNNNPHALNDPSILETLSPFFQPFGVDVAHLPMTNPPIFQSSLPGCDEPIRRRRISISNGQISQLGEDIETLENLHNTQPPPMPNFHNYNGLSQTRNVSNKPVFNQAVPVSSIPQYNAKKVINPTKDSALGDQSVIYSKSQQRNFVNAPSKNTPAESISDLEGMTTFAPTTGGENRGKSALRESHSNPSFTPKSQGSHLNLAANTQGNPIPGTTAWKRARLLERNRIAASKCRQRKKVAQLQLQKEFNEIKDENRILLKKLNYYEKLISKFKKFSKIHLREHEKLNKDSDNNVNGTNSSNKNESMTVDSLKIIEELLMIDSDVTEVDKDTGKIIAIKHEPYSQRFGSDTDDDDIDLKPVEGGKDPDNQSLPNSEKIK
row,Sequence,PBM E-score
1,TCACCAAA,0.326
2,AGTCATGA,0.124
3,AAGTCACC,0.188
4,CGCCGTGC,0.344
5,GATGACAA,0.333
6,AATGTAAA,0.258
7,CATCTAAA,0.194
8,AGGACTGG,-0.203
9,AAAAGTGT,0.0733
10,CGTATGAG,0.133
11,CCATCATC,0.146
12,ATCGTCAG,0.131
13,ACGTCAAC,0.484
14,CAGGCATC,-0.213
15,CGTGACGC,0.436
16,ATAATGAT,0.334
17,TTCACAAA,0.0753
18,AACCTACG,-0.043
19,AAAAGTGA,0.306
20,CGTATTGC,0.0567
21,AATTTTAC,0.326
22,AGACGTAT,0.144
23,AAGTGACT,0.024
24,ACAGGCGG,-0.104
25,AACGTAAG,0.306

row,Sequence,PBM E-score
1,AGAGTACC,-0.135
2,CGGCGGTA,0.128
3,TCACAGAA,0.133
4,GGTATTTA,0.0257
5,ATCATTTG,0.165
6,ATTGATTG,0.237
7,GCACGTCA,0.459
8,AAAATTAT,0.378
9,ATACGTAT,0.376
10,AGCCGACC,-0.292
11,CCTACGTA,0.297
12,GACGTACC,0.349
13,AATGATCT,0.215
14,ATGTCAAG,0.235
15,ACGTCGAT,0.316
16,AAATTTAT,0.234
17,GCTAACAC,-0.00396
18,CCGATGTA,-0.0196
19,TAATGAGA,0.0949
20,CTTCCATC,-0.0839
21,GTAAATAA,0.176
22,CTTTCTGC,0.0175
23,GTCACTGA,0.281
24,CATTTAAA,0.279
25,CTGACCTC,0.0456

row,Sequence,PBM E-score
1,ACGCGGCG,0.363
2,GGAGCATA,-0.00076
3,GCAGTCGC,-0.0904
4,GGGAGTAC,-0.226
5,CAAGTGCC,0.0401
6,GCCATCAA,-0.169
7,AACGTCAC,0.488
8,CGATGACC,0.0541
9,ATTACATA,0.396
10,CAGCCAAA,0.0814
11,CTATGACC,0.193
12,AGCATCAT,0.251
13,AAATGATA,0.304
14,ATCTGGAA,0.184
15,TGCTAGCA,0.0927
16,AGTATGGG,-0.162
17,AAAGCCCA,6e-05
18,AATATGTC,0.319
19,AGAGGTAA,-0.119
20,GTCACATA,0.245
21,GGGCCGCA,-0.0641
22,AAGAGGAC,-0.249
23,CTACATCA,0.302
24,ATAATCAA,0.16
25,CTGAAATC,0.0366

row,Sequence,PBM E-score
1,GTGATAAA,0.201
2,GCGCCGCC,0.25
3,CGTCACTC,0.445
4,AGATGACA,0.283
5,GGAAGGCC,-0.136
6,AACGCAAG,0.00296
7,CTTATTAC,0.231
8,AATGTAAG,0.192
9,GGTATGAC,0.191
10,AATTTTTA,0.228
11,AGGCTGCG,-0.225
12,CGTTCTTC,0.151
13,AGTCTCCC,-0.308
14,CTCATTGC,0.105
15,ATAATCAT,0.344
16,AGGCGTGG,-0.196
17,GGAGCAGA,-0.114
18,ATTGACAG,0.0614
19,TAATTTAA,0.287
20,ACGTAGCC,-0.0377
21,AACGTCTC,-0.0757
22,CGAGCCCG,-0.126
23,AAGATGTA,0.169
24,CAATATAG,0.0707
25,AGTCGTAT,-0.0183

row,Sequence,PBM E-score
1,GAGATTAC,0.312
2,CCGGCGTA,-0.134
3,CTTATATC,0.291
4,CACGCGGC,0.279
5,GTCATAAA,0.331
6,CAACGTAA,0.329
7,TAATGCCA,0.197
8,GTTACATA,0.228
9,GCGCGCGC,0.345
10,GGCTCCCC,-0.226
11,CCGGCTCG,-0.128
12,CAATTACA,0.223
13,ATTCTGCC,0.124
14,GACGAGAA,0.242
15,GAAGAACC,-0.119
16,ACAAGTAA,-0.0276
17,ATTCGATC,0.153
18,ACGGGTCA,-0.0243
19,TAACCCTA,-0.197
20,AATATATT,0.355
21,CTTCTTCC,-0.212
22,CTTCCAAC,-0.0988
23,GCCGTCAC,0.334
24,ATTATGAA,0.292
25,AAAAGAGG,-0.121

row,Sequence,PBM E-score
1,CCAAACTC,-0.0716
2,AGGTCAAG,-0.0961
3,AATGACAG,0.167
4,GCGTTAAA,-0.0116
5,GTCTCCAA,-0.00606
6,CTACGTCA,0.493
7,CCGTATGA,0.226
8,CTAGTGCC,-0.125
9,AAATGACA,0.298
10,ACCTATTA,0.0751
11,AGGCGACT,-0.103
12,AACGTCTG,0.0755
13,GAAAAGCA,-0.0869
14,ATTACGAA,0.305
15,CAATATTA,0.215
16,GTGTAATA,0.214
17,GTATACCA,-0.051
18,CCTGCACA,-0.179
19,AGTGATGA,0.284
20,TCAGGAAA,0.053
21,ATTACGTC,0.485
22,AGTGAACG,-0.0226
23,ACCTCAGT,0.013
24,AGTGATGC,0.317
25,AGGGCACT,-0.0161

row,Sequence,PBM E-score
1,AGACGTTA,0.0355
2,CTCACGGC,0.105
3,ATGATGAC,0.378
4,ATTCCATC,0.199
5,GTACGCAA,0.0898
6,ACCGTCGG,-0.194
7,CGTTCTCC,-0.174
8,AACATCCT,-0.0218
9,GTCCCATA,-0.14
10,ATCCGTGA,-0.0022
11,CGTACGGA,0.168
12,CTGATGAA,0.0772
13,ACATCATA,0.443
14,CACCATTC,0.0213
15,AATCATCC,0.113
16,CGAATGAC,0.348
17,ATTATTAC,0.339
18,CATAATAG,0.202
19,ATAAGAAC,0.248
20,ATAGCTGA,-0.204
21,AGGCGGCG,0.204
22,CGATATAA,0.225
23,GAATATTA,0.188
24,ACCTTTTC,-0.133
25,CAGTCGCG,-0.25

row,Sequence,PBM E-score
1,ATTCACAC,0.134
2,TCACGCAA,0.375
3,ATCACTCA,0.138
4,AGCTATCG,-0.106
5,CTTCGATA,0.178
6,CCATGACG,0.457
7,ACCGCAGG,-0.104
8,CAACATCA,0.305
9,CTGGAGCA,-0.0734
10,ACGCGTCT,-0.0602
11,AATGACCG,0.178
12,CAGTGCAA,0.0823
13,ATCGCTGG,-0.217
14,CGAGGACG,-0.269
15,CATCGCCA,0.0609
16,GTAGTGAA,0.0467
17,CTGATGTA,0.326
18,CTTTGTTC,0.126
19,CCCTAGGA,-0.295
20,ACGGCGAG,0.18
21,CATGATCA,0.231
22,AGATGATA,0.211
23,CGACCCCG,-0.235
24,CTTCGTCC,-0.155
25,AGACGGCG,0.305

row,Sequence,PBM E-score
1,AAACTAGT,0.062
2,GTAGCCGA,-0.191
3,CTGATATA,0.179
4,CGCCGAGC,0.0842
5,CTCATTGA,-0.0286
6,GATCATCA,0.163
7,AGGGCGCA,-0.0682
8,ATGTAATG,0.394
9,CTGCGTCC,-0.11
10,TACATCAA,0.283
11,ATTGCCTA,-0.141
12,CTGCCGCA,0.0518
13,AGGTCAAC,-0.0368
14,GAATGTCA,0.206
15,ACATAATA,0.345
16,CCGCGTCA,0.34
17,CTCAGTAC,-0.0935
18,GGCACCAC,-0.1
19,ATCATGAA,0.17
20,CGACGACA,-0.054
21,ATCTATCA,0.128
22,ACACACCT,0.0393
23,GGTCATTA,0.178
24,CAAGAACA,0.053
25,GGTTGCGA,-0.0447

row,Sequence,PBM E-score
1,CCCGTATA,-0.0644
2,GGTCACAC,-0.0298
3,CCATTACC,-0.00808
4,CGATGAGA,-0.048
5,AGACGTAA,0.371
6,AATAATTC,0.205
7,GTACATAA,0.085
8,ACCAAACA,0.277
9,ACGCCGCA,0.336
10,CACTGACG,0.371
11,AGATCATG,0.137
12,CAACGTAC,0.0567
13,GCGATGAA,0.0225
14,ACGACGAA,0.0916
15,CTACTTAC,0.127
16,ATTATAAG,0.182
17,AAGACGCC,-0.00396
18,ACTGATAT,0.109
19,AATAATTG,0.121
20,CCGGCACA,-0.136
21,AGTATGTC,0.155
22,ACGTATAA,0.309
23,GTACGTAC,0.0996
24,CGCCGCGA,0.241
25,CGGCGCGA,0.35

row,Sequence,PBM E-score
1,CTAGTGAC,0.234
2,ACTCCGAA,-0.169
3,ATTTTACC,0.264
4,ATATTACG,0.415
5,CCAGCTCC,-0.29
6,GTGCCGGA,-0.104
7,AATTGTCG,0.0471
8,AACGGCAC,0.343
9,ATGAAATA,0.283
10,GCGTAAAA,0.0958
11,CGTCATAC,0.481
12,AGTGATGG,0.0422
13,TACCTGCA,-0.0618
14,TGTCACAA,0.254
15,CGCATCCG,-0.0682
16,GTTACGTA,0.46
17,CTGCCGTC,0.0959
18,CGACGCCA,0.00886
19,GGTAATTA,0.215
20,TGCCATAA,0.00753
21,CCATCACC,0.15
22,AATCACTA,0.159
23,AACCCACC,0.0456
24,CCACGGCA,0.235
25,CAAACTTC,0.177

row,Sequence,PBM E-score
1,ATCACCAC,0.244
2,AGACGTCC,-0.00823
3,AATAATAT,0.305
4,AATATTAC,0.241
5,GTAACCAC,-0.0805
6,AGACGTAG,-0.133
7,AACGTCAA,0.401
8,CAGCCTTA,-0.254
9,GGTCATAA,0.213
10,ACCGGGAG,-0.317
11,CCAAGATC,-0.12
12,AAAGGGGC,-0.196
13,ATTACATC,0.433
14,ATGAACTG,0.12
15,ATGATGTG,0.333
16,AAAAGTGG,0.112
17,TAGTACAA,-0.00017
18,GTACGGCA,0.249
19,CTCCTGGC,-0.195
20,GACCGTCA,0.137
21,CCGTGACG,0.417
22,AATGTCGT,0.195
23,ACACTTAA,0.105
24,AATAAGAA,0.312
25,ATGACGTC,0.497

row,Sequence,PBM E-score
1,GATGGCCC,-0.106
2,ATTAACGC,0.0112
3,GGGCTCAA,-0.174
4,AGACAAGG,-0.181
5,ATATAACG,0.267
6,CGTCAACC,0.377
7,CATCATCC,0.345
8,ATCGTCAA,0.223
9,GCGATGCA,-0.255
10,GCGCGCGA,0.0433
11,AGCGGCAC,0.123
12,AGTCAATC,0.0291
13,TATAGGCA,-0.112
14,CATATTAC,0.261
15,TCGCGCAA,0.15
16,GGCATCAA,0.0768
17,ATATCATG,0.19
18,CGCGCGAG,0.0316
19,CCACCTAA,-0.0425
20,AAAATCGA,0.106
21,ACGGCGGG,0.108
22,AATACGGT,-0.0647
23,ACAATTAC,0.249
24,CGGTGACG,0.476
25,ATGACATC,0.478

row,Sequence,PBM E-score
1,CGACATCA,0.411
2,CATTGACG,0.358
3,CGACTACC,-0.363
4,AATATTAA,0.334
5,AATTCGTA,0.252
6,TCTTCACA,0.113
7,CACAGTGC,-0.024
8,ATAAATAG,0.135
9,ACGGTGAG,-0.0622
10,ATGACACG,0.256
11,CCGTAAAA,0.0767
12,ACGGCACA,0.327
13,TCCCTCGA,-0.205
14,AAACATCA,0.268
15,GTACGTTA,0.124
16,ACCGTTCG,0.0621
17,CCTTACCC,-0.0626
18,ATTCGTCG,0.0126
19,TTATATAA,0.24
